Common to all, as to design: scale not given: direction of the effect not stated beside the values
Test [1] addresses Protein translocase subunit SecA (Escherichia coli (strain K12)) (UniProt P10408). Briefly: Assay to Identify E. coli SecA ATPase Inhibitors. It is filed as functional. The conditions noted are these: 30 µM.
In test [2] the target is T1, Ubiquitin-activating enzyme e1, putative (Leishmania donovani (strain BPK282A1)) (UniProt E9BSI1).
T1 sequence (whole entry): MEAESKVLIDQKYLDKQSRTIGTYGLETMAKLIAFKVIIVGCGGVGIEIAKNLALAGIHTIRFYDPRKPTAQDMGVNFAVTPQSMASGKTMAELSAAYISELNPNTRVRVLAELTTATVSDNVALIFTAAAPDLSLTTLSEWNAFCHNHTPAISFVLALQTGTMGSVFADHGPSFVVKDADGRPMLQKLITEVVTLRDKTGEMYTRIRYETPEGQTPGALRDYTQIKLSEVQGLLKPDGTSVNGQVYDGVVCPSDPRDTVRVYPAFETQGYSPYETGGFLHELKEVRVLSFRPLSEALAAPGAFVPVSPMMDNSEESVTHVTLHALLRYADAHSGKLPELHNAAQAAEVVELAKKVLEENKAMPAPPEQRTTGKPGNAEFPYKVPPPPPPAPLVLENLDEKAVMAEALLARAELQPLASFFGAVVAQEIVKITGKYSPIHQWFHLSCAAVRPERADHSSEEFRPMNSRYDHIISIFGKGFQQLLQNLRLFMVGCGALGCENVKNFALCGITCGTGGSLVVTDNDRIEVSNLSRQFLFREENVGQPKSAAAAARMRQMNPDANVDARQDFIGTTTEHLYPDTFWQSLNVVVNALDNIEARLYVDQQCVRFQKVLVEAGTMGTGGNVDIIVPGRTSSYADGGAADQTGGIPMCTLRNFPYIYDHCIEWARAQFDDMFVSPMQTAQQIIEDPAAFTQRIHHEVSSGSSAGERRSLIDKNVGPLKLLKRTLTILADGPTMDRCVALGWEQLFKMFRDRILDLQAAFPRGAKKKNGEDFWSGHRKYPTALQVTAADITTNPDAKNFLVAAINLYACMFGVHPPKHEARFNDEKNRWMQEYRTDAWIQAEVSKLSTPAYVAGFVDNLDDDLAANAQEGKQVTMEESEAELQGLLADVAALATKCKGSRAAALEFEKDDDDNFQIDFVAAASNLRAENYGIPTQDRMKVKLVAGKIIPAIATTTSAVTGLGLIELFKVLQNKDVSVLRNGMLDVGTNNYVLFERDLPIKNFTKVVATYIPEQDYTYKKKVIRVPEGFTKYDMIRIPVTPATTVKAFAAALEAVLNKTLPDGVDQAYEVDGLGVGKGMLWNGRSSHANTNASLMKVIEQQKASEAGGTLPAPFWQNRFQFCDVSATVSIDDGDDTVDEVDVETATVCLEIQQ
Description: Leishmania donovani Ubiquitin Activating Enzyme (LdE1). In kind it is functional. The conditions noted are these: 30 µM.

The target of test [3] is AMP-activated protein kinase, AMPK (Homo sapiens) (UniProt P54646+O43741+P54619+Q9UGJ0+Q9Y478+Q13131+Q9UGI9). Description: AMP-dependent Kinase enzyme assay. An in vitro enzyme assay that detects ADP turnover that is directly proportional to AMPK activity. This uses naive AMPK that is activated during the assay with MK-8722. The conditions noted are these: 30 µM. It is filed as functional.

Test [4] deals with Sialic acid-binding Ig-like lectin 9 (Homo sapiens) (UniProt Q9Y336). Description: Hs-Siglec9 ALPHAscreen SOP 20170721. The note with it: 10 µM.
Test [5] deals with Trypanosoma cruzi. Briefly: Trypanosoma cruzi phosphomannomutase and mannose-1-phosphate guanylyltransferase assay. In kind it is functional. The conditions noted are these: 10 µM.
Test [6] concerns the target T2, Arginase-2, mitochondrial (Homo sapiens) (UniProt P78540).
T2 sequence (whole entry): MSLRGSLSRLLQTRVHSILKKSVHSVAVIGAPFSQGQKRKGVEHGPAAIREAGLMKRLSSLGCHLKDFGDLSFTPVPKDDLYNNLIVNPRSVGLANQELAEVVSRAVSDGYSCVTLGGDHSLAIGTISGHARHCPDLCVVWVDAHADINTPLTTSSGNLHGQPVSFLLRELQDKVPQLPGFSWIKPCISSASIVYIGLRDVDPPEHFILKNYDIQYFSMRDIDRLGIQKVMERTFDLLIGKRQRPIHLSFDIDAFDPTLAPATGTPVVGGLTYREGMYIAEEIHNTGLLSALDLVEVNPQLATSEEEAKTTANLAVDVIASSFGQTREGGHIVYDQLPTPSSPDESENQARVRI
Description: in vitro enzyme assay to detect the production of urea directly proportional to the activity of Arginase II. Note: in the data most compounds retested in dose-response had high values. The conditions noted are these: 33.3 µM. In kind it is functional.

Test [7] deals with T3, Proteasome subunit beta (Trypanosoma cruzi) (UniProt O96673).
T3 sequence (whole entry): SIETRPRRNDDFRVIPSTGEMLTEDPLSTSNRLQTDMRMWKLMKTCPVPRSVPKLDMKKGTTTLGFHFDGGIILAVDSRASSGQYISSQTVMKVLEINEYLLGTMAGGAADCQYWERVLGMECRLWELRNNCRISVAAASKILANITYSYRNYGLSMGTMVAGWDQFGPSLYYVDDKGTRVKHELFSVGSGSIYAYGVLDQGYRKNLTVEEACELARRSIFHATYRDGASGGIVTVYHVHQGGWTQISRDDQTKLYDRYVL
Briefly: Trypanosoma cruzi proteasome chymotrypsin-like activity (TcProtChymo) assay. Note: in the data most compounds retested in dose-response had high values. In kind it is functional. The note with it: 9.37 µM.

The species entered for test [8] is Homo sapiens. Briefly: To identify inhibition of the IFN signalling (Jak-Stat) pathway via expression of an eGFP reporter gene under the control of an IFN-stimulated response element (ISRE) containing MxA promoter. The note with it: 30 µM. In kind it is functional. On the technique in general: In a reporter assay the amount or activity of a reporter protein is the signal.

In test [9] the target is T4, Tyrosyl-tRNA synthetase, putative (Trypanosoma cruzi (strain CL Brener)) (UniProt Q4DSP6).
T4 sequence (whole entry): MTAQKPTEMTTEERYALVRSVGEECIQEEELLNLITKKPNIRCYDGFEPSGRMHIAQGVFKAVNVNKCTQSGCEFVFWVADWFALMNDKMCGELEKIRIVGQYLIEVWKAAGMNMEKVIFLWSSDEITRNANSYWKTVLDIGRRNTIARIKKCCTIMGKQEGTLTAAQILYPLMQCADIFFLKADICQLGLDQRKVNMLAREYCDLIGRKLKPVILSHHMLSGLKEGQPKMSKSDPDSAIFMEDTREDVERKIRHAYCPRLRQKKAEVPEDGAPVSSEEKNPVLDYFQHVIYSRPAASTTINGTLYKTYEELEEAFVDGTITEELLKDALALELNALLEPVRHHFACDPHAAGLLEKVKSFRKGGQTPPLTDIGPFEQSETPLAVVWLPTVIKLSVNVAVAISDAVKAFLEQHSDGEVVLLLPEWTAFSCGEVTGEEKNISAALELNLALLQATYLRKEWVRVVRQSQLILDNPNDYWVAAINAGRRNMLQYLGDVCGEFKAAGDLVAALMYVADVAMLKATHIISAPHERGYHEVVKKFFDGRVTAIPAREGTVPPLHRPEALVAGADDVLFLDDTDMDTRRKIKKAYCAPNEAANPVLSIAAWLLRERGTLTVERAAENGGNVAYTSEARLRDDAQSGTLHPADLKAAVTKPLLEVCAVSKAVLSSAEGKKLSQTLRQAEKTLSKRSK
Description: Trypanosoma cruzi tyrosyl tRNA synthetase (TcYRS) _High Tyrosine SOP. Note: in the data most compounds retested in dose-response had high values. In kind it is functional. The conditions noted are these: 30 µM.

The target of test [10] is T4, Tyrosyl-tRNA synthetase, putative (Trypanosoma cruzi (strain CL Brener)). Briefly: Trypanosoma cruzi tyrosyl tRNA synthetase (TcYRS) SOP. In kind it is functional. The note with it: 30 µM.
The target of test [11] is Chromo domain-containing protein 1 (Saccharomyces cerevisiae (strain ATCC 204508 / S288c) (Baker's yeast)) (UniProt P32657). Description: ScCHD-1 Enzyme Inhibition Assay. Note: in the data most compounds retested in dose-response had high values. In kind it is functional. The conditions noted are these: 30 µM.

For some of these results: Measured potencies and affinities stand elsewhere.

Sequence of Protein translocase subunit SecA (Escherichia coli (strain K12)) (P10408 whole entry): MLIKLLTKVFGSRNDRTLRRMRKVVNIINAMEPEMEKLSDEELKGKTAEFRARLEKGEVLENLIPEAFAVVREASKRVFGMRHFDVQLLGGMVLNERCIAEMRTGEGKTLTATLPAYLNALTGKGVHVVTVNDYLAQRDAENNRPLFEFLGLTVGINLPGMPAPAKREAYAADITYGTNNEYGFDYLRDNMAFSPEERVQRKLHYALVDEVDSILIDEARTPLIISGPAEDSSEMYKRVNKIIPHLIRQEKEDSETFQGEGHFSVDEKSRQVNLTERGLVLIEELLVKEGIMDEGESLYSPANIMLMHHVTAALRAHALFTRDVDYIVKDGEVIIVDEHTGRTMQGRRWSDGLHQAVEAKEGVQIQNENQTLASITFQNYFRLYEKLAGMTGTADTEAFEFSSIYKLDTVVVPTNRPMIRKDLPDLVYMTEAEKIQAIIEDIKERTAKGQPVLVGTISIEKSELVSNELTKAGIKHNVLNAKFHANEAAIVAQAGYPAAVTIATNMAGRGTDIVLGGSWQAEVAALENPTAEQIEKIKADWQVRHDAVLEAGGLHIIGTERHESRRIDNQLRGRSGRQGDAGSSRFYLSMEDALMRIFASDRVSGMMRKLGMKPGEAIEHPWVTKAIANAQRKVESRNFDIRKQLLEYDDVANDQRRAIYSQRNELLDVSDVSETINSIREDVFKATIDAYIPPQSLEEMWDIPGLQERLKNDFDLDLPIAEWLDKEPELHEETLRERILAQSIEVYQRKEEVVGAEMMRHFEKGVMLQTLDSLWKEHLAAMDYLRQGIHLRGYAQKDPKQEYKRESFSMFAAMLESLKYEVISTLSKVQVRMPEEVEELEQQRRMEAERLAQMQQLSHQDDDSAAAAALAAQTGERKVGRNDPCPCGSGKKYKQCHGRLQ
Sequence of Sialic acid-binding Ig-like lectin 9 (Homo sapiens) (Q9Y336 whole entry): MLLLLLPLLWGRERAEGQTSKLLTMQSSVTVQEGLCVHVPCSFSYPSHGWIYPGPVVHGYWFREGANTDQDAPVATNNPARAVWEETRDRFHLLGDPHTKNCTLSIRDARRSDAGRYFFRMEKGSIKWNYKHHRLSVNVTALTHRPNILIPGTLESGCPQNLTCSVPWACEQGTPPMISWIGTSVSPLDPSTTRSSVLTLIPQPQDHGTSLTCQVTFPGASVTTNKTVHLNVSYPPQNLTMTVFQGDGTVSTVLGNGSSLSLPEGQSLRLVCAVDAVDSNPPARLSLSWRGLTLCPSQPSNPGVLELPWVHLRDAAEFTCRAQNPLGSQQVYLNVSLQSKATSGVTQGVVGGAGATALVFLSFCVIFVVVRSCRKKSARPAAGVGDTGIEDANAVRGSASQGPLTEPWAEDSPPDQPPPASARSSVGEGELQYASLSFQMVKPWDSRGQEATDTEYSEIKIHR
Sequence of Chromo domain-containing protein 1 (Saccharomyces cerevisiae (strain ATCC 204508 / S288c) (Baker's yeast)) (P32657 whole entry, the tested form may be a part): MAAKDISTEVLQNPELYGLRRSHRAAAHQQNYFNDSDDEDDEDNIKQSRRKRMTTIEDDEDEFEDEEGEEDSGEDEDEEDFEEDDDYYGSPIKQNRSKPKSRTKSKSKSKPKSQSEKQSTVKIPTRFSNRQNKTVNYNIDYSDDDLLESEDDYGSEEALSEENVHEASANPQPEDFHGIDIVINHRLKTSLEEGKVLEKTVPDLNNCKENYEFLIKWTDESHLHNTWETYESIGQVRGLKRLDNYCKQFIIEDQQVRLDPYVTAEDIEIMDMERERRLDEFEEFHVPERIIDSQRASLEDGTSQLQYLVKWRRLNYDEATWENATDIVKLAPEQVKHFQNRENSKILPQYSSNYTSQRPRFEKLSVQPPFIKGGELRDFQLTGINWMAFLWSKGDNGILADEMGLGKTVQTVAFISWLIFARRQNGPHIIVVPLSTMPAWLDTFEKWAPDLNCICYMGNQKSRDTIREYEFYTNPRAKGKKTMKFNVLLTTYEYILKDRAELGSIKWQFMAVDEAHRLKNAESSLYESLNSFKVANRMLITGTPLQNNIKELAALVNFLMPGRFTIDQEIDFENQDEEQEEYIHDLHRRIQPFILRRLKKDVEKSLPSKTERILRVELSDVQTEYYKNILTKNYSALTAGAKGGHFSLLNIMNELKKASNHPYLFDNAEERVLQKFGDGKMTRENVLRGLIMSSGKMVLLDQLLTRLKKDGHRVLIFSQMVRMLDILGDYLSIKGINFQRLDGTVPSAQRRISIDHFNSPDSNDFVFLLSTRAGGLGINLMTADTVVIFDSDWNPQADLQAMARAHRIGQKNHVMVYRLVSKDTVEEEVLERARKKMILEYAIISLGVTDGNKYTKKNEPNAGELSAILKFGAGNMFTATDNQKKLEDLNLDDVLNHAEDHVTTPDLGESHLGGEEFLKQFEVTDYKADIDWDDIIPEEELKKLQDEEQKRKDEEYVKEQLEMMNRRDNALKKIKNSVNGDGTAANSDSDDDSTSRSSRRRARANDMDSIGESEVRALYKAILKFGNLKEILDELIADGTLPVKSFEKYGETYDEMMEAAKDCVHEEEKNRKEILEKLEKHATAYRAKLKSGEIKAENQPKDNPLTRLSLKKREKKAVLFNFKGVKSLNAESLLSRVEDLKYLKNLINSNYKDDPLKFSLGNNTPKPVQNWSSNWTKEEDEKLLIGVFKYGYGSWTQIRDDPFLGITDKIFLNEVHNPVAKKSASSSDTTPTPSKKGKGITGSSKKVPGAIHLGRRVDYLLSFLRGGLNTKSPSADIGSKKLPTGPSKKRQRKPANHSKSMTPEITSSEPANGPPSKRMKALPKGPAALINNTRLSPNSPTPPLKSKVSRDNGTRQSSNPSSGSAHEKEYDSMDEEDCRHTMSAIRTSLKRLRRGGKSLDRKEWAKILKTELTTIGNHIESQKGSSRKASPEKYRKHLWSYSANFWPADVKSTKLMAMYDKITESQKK

For `COCCN1CCc2cc(C(=O)N(C)C)c(NCC3CC3)nc2CC1`, the Percent Effect is -8.99% in [1]; 2.7% in test [2]; 1.27% in [3]; -1.99% in test [4]; -5.38% in test [5]; -1.24% in [6]. Also, the Percent Effect in test [7] is 8.5%; in test [8], -19.8%; in [9], 2.15%; in test [10], 11.1%; in test [11], -0.0365%.

Take `CCc1c(C(=O)NCC2CCS(=O)(=O)C2)cnn1-c1ccc(C)cc1` (stereo not drawn): the Percent Effect is -3.51% in test [1]; 17.7% in test [2]; -2.2% in [3]; -1.25% in [4]; 2.74% in test [5]; 4.94% in test [6]. The Percent Effect in test [7] was 2.54%; in [8], 5.86%; in test [9], 5.42%; in [10], 21.5%; in [11], -6.44%.

In the case of `COc1ccc(C(C)N2CCN(Cc3nccn3C)CC2)cc1Cl` (stereo not drawn), the Percent Effect in test [1] is -3.06%; in [2], 2.6%; in [3], -0.681%; in test [4] it was 9.44%; in test [5], -1.87%; in [6] it was 0.712%. In addition, the Percent Effect was 11.3% in test [7]; 9.04% in test [8]; 2.91% in test [9]; 0% in [10]; -0.322% in [11].

Consider `CCOCC(O)CN1CCN(C(=O)C2CC2)CC1` (stereo not drawn), for which the Percent Effect in test [1] is -3.95%; in test [2], 16.2%; in test [3] it was 86.5%; in [4], -5.78%; in test [5], 1.04%; in test [6], -8.42%. Besides, the Percent Effect in test [7] is 2.52%; in test [8], 10.7%; in test [9], 9.36%; in test [10], 16.1%; in test [11], -7.42%.

As for `Cc1cnn(CC2CN(CCS(=O)(=O)c3ccccc3)CCO2)c1` (stereo not drawn), the Percent Effect is -8.49% in test [1]; 0% in test [2]; 0.043% in [3]; -0.479% in test [4]; -2.25% in test [5]; -0.248% in test [6]. Further, the Percent Effect was 5.41% in test [7]; 12.1% in test [8]; 5.38% in test [9]; 1.24% in [10]; -5.16% in test [11].

Take `CC(C)c1ncc2c(n1)CN(Cc1ccc(C(N)=O)cc1)CC2`: the Percent Effect was -5.85% in test [1]; 18.4% in test [2]; -25.7% in test [3]; -1.87% in [4]; 10.7% in test [5]; -2.68% in test [6]. Moreover, the Percent Effect in test [7] is 11.5%; in test [8], 11.1%; in test [9] it was 12.2%; in test [10] it was 19.5%; in [11], -14.2%.

As to `Cc1c(C)n(Cc2ccncc2)c2nc3c(c(N)c12)CCCCC3`, the Percent Effect is -2.06% in [1]; 6.67% in test [2]; 9.29% in test [3]; 1.27% in test [4]; 9.43% in test [5]; -1.94% in test [6]. For the same compound, the Percent Effect was 15.3% in test [7]; 43.7% in test [8]; 3.17% in [9]; 12.8% in test [10]; -10.9% in test [11].

Take `Cc1nc(C)n(CC2CCCCN2CC(=O)NC2CCOCC2)n1` (stereo not drawn): the Percent Effect in test [1] is -5.64%; in test [2], 18.2%; in test [3], 6.87%; in test [4] it was 5.39%; in test [5], 6.37%; in test [6] it was -6.05%. Further, the Percent Effect in test [7] was 5.07%; in test [8] it was -0.818%; in test [9] it was 3.88%; in [10] it was 19.5%; in test [11], -7.41%.
